This is an account of results in PubChem BioAssay (NCATS).

For assay [1], the target named is Lysosomal acid glucosylceramidase (Homo sapiens) (UniProt P04062). In words: Glucocerebrosidase-p2 (AID 348; in the data active means potency below about 10 µM; further: potency means the concentration at half of the fitted maximal effect). The settings on record: purified GBA, blue fluorogenic substrate, 40 min. The procedure, abridged:
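Compounds titrated from 0.6 nM upwards against 0.2 nM enzyme in pH 5.9 citric acid/KH2PO4, taurocholate, tween-20; blue fluorogenic substrate 80 uM, 40 min room temperature, stopped and read Ex 365/Em 440 for AC50.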

Assay [2] in a line: AP1 Signaling Pathway (AID 357; active means well fitted curve in either direction with a large enough effect, not every such curve was filed as active;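 further: ME-180 reporter cells stimulated with EGF at its EC50 level; on the % scale 0 is the no-effect control and ±100 the full control effect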). The following applies: ME-180 AP-1-bla reporter, EGF-induced, beta-lactamase ratio, 5 h; at 7.69 µM (top of the series) unless noted. The procedure, abridged: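 Modulation of EGF-driven AP-1 transcription was assessed with a beta-lactamase reporter in ME-180 cells. Compound and EC50 EGF were co-incubated 5 hours at 37 °C before 2.5-hour CCF4 loading at room temperature and dual-emission reading.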

The target in assay [3] is Cytochrome P450 1A2 (Homo sapiens) (UniProt P05177). The assay is described as follows: p450-cyp1a2 (AID 410; calls by dose curve; further: potency means the concentration at half of the fitted maximal effect;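 on activity change, negative = inhibition: -100% = full effect of reference inhibitor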). The settings on record: recombinant CYP1A2, luciferin-ME demethylation, luminescence; series mostly up to 57 µM. The procedure, abridged:
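Human CYP1A2 (20nM) demethylated Luciferin-ME at its Km (100uM) in 100mM KPO4. After 10 min compound preincubation, NADPH regeneration ran the reaction 60 min at room temperature. Luciferin was read by luminescence, normalized to 57 uM furafylline.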

A short description of assay [4]: NFAT Signaling Pathway (AID 444; active means well fitted curve in either direction with a large enough effect, not every such curve was filed as active;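 further: carbachol stimulus at about its EC50 of 1 µM final; on the % scale 0 is the no-effect control and ±100 the full control effect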). The following applies: Jurkat NFAT-bla M1, carbachol, beta-lactamase ratio, 5 h; at 7.69 µM (top of the series) unless noted. The procedure, abridged: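 Jurkat cells carrying an NFAT-driven β-lactamase reporter and co-transfected muscarinic M1 receptor were treated with compound plus carbachol (1 uM final, an EC50 level) for 5 h at 37 °C. CCF4 loading followed for 1 h at RT; 460/530 nm ratio gave %activity.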

The nature of assay [5]: Stat Signaling Pathway (AID 446; active means well fitted curve in either direction with a large enough effect, not every such curve was filed as active;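 further: ME-180 cervical cancer cells given 40 pM IL-6 alongside compound; SIE-controlled beta-lactamase reporter measured as 460/530 nm FRET emission ratio; on the % scale 0 is the no-effect control and ±100 the full control effect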). The settings on record: ME-180 SIE beta-lactamase reporter, IL-6 stimulated, 5 h; at 7.69 µM (top of the series) unless noted. The method in brief:
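Screening format detects activators and inhibitors alike: ME-180 SIE-bla cells stimulated at 40 pM IL-6 for 5 hrs with compound, then dual-emission beta-lactamase read at 405 nm excitation.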

Assay [6] concerns the target Glucocorticoid receptor (Homo sapiens) (UniProt P04150). The assay is described as follows: GR-EFC Redistribution (AID 451; calls by dose curve; further: potency means the concentration at half of the fitted maximal effect). The following applies: CHO-K1 GR-EFC translocation, beta-gal luminescence, 2 h. The procedure, abridged: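 CHO-K1 cells stably expressing nuclear-localized β-gal enzyme acceptor and GR fused C-terminally to the enzyme donor fragment; ligand-driven nuclear translocation restores β-gal by complementation. Compounds titrated up to 46 uM final, 2 h at 37 °C; luminescence read.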

Assay [7] addresses Mitogen-activated protein kinase 10 (Mus musculus) (UniProt Q61831). In words: JNK3 AlphaScreen Assay (AID 530; active means well fitted curve in either direction with a large enough effect, not every such curve was filed as active;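 further: kinase came from lysate of stimulated human HepG2 cells; signal reports phosphorylation of biotinylated GST-cJun 1-79 at Ser73 with 10 µM ATP; on the % scale 0 is the no-effect control and ±100 the full control effect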). The following applies: JNK3 lysate, c-Jun phosphorylation; series mostly up to 57.1 µM. The method in brief:
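JNK3 came from HepG2 lysates pre-activated with IL-1beta and TNF-alpha and phosphorylated biotinylated GST-cJun (1-79) at 10 uM ATP, pH 7.6, room temperature. Compounds were titrated. AlphaScreen signal used anti-phospho-cJun (Ser73) antibody.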
On the technique in general: Bead proximity is the source of the signal in Alpha formats.

Assay [8] has as its target 3',5'-cyclic-AMP phosphodiesterase 4B (Homo sapiens) (UniProt Q07343). The assay is described as follows: qHTS Assay for Inhibitors of PDE-IV (AID 607; active means well fitted activation curve with a large enough effect in the main read-out, with a control signal flat, not every such curve was filed as active; further: % of control where 0% means no effect). The settings on record: HEK293 ACTOne CNG channel cells, membrane potential fluorescence; series mostly up to 22.9 µM. The procedure, abridged:
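The readout is membrane depolarisation from a cAMP-sensing CNG channel, detected with a potential dye at ex 535/em 590. Cells were HEK293-derived (endogenous PDE-IV) at 1000 cells/well, titrated up to 22.9 uM final.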
(In general: Quantitative high-throughput screening tests each substance at several concentrations.)

The target in assay [9] is Cytochrome P450 3A4 (Homo sapiens) (UniProt P08684). The assay is described as follows: qHTS Assay for Activators of Cytochrome P450 3A4 (AID 885). Further: nearly all actives have a fitted effect of over 65% in size. The settings on record: recombinant CYP3A4, Luciferin-PPXE luminescence, 60 min; series mostly up to 57.1 µM. The procedure, abridged: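 Steps: enzyme/substrate mix dispensed; compound added, 10 min RT; NADPH regeneration solution added, 60 min RT; luciferin detection buffer stops reaction; 20 min later luminescence measured.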

Assay [10] in a line: Primary qHTS for small molecule stabilizers of the endoplasmic reticulum resident proteome: Secreted ER Calcium Modulated Protein (SERCaMP) assay (AID 1508630). Further: on the % scale 0 is the no-effect control and ±100 the full control effect. The settings on record: SH-SY5Y GLuc-SERCaMP (Gaussia luciferase released on ER calcium loss) secretion, thapsigargin, luminescence; series mostly up to 38.4 µM. The procedure, abridged:
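GLuc-SERCaMP-expressing SH-SY5Y cells, pretreated 16 h with compound, are challenged with thapsigargin to empty ER calcium stores; after 4 h, coelenterazine is added directly to the medium and luminescence is imaged.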

The target in assay [11] is Rap guanine nucleotide exchange factor 3 (Homo sapiens) (UniProt O95398). In words: Confirmatory qHTS for antagonist of cAMP-regulated guanine nucleotide exchange factor 3 (EPAC1) (AID 1645880).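 Further: plate controls were DMSO only for no effect and full effect of the ATA control for full effect; nearly all actives have a fitted effect of over 55% in size.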 The following applies: EPAC1 Rap1B-BODIPY-GDP exchange, fluorescence; series mostly up to 115 µM. The method in brief:
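Nucleotide exchange uses 100 nM EPAC1, 250 nM RAP1B-BODIPY-GDP and 50 uM GDP, with compounds in a concentration-titration series. After 5 min at room temperature, fluorescence (480 nm ex/540 nm em) is read every 5 min for 30 min. Data are normalized to control ATA and DMSO.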

Assay [12] shares this target. In words: Confirmatory qHTS for agonist of cAMP-regulated guanine nucleotide exchange factor 3 (EPAC1) (AID 1645881).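 Further: EPAC1 catalysed release of BODIPY-GDP from Rap1B seen as fluorescence loss; 100% = effect of cAMP agonist control; nearly all actives have a fitted effect of over 75% in size.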 The following applies: EPAC1 Rap1B BODIPY-GDP exchange fluorescence; series mostly up to 154 µM.
Assay [13] has as its target Rap guanine nucleotide exchange factor 4 (Homo sapiens) (UniProt Q8WZA2). In words: Confirmatory qHTS for agonist of cAMP-regulated guanine nucleotide exchange factor 4 (EPAC2) (AID 1645884).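 Further: nucleotide exchange releases bodipy-GDP from Rap1 and this lowers its fluorescence; on the % scale 0 is the no-effect control and ±100 the full control effect; nearly all actives have a fitted effect of over 65% in size.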 The settings on record: EPAC2 GEF activity, Rap1B-BODIPY-GDP fluorescence; series mostly up to 154 µM.
For assay [14] the target is unchanged. The assay is described as follows: Confirmatory qHTS for antagonist of cAMP-regulated guanine nucleotide exchange factor 4 (EPAC2) (AID 1645885). Further: nearly all actives have a fitted effect of over 25% in size. Further: potency means the concentration at half of the fitted maximal effect. The following applies: EPAC2 Rap1B-BODIPY-GDP exchange fluorescence, biochemical; series mostly up to 114 µM.
Assay [15] addresses Glucocorticoid receptor (Homo sapiens) (UniProt P04150). In words: GR-GFP Redistribution (AID 450;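 active means compounds whose dose series gives a full or clear partial fitted curve of increased nuclear translocation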; further: potency means the concentration at half of the fitted maximal effect). The following applies: U2OS GR-GFP nuclear translocation, laser cytometry, 2 h.
The target in assay [16] is Cytochrome P450 3A4 (Homo sapiens) (UniProt P08684). The assay is described as follows: qHTS Assay for Inhibitors and Substrates of Cytochrome P450 3A4 (AID 884). Further: potency means the concentration at half of the fitted maximal effect; nearly all actives have a fitted effect of over 50% in size. The settings on record: recombinant CYP3A4, Luciferin-PPXE luminescence; series mostly up to 57.1 µM. The procedure, abridged: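 20 nM human CYP3A4 with 25 uM Luciferin-PPXE (at KM) in 200 mM KPO4, preincubated 10 min with compound; NADPH regeneration started a 60 min RT reaction. Luciferin detected by luminescence, normalized to 57 uM ketoconazole as full inhibition.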

Assay [17] has as its target Dual specificity protein kinase CLK4 (Homo sapiens) (UniProt Q9HAZ1). In words: qHTS Assay for Inhibitors of CDC-like Kinase 4 (ADP-FP Assay) (AID 1795). Further: nearly all actives have a fitted effect of over 60% in size. Further: potency means the concentration at half of the fitted maximal effect. The settings on record: Transcreener ADP fluorescence polarization; series mostly up to 50 µM. The method in brief: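 Clk4 6.25 nM; RS peptide 100 uM; ATP 1 uM; 25 mM Tris pH 7.5, 10 mM MgCl2; 1 h reaction. ADP detected via antibody/orange tracer FP displacement; TG003 positive control.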

The target of assay [18] is Ubiquitin carboxyl-terminal hydrolase 1 (Homo sapiens) (UniProt O94782). In words: Inhibitors of USP1/UAF1: Pilot qHTS (AID 504865).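 Further: rhodamine fluorescence freed from ubiquitin-rhodamine substrate followed over time; top concentration of the series differs between compounds; on the % scale 0 is the no-effect control and ±100 the full control effect; nearly all actives have a fitted effect of over 35% in size.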 The following applies: purified USP1/UAF1, Ub-rhodamine cleavage fluorescence; series mostly up to 54.9 µM. The method in brief:
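In 50mM HEPES pH 7.8 containing 0.5mM EDTA, 1mM TCEP, 0.1 mg/ml BSA and 0.01% Tween-20, 1nM USP1/UAF1 is exposed to compound for 15 min, then Ub-Rho (150nM final) is added and fluorescence is read over time.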

“And” between values parts separate entries of the source, which are not always exact repeats. Equal values may be shown once. Unmarked numbers belong to inactive results. Inconclusive results are not listed. The source made the active and inactive calls. Unless noted, the call rests on the fitted dose curve; in most records, active means well fitted curve in the direction sought with a large enough effect; inconclusive means small, poorly fitted or top-dose-only effect, or another doubt; inactive means no such curve, though single readings can be large; an effect the other way counts as inactive or inconclusive.

Chain of Glucocorticoid receptor (Homo sapiens) (P04150 whole entry, looked up, the tested form may be a part): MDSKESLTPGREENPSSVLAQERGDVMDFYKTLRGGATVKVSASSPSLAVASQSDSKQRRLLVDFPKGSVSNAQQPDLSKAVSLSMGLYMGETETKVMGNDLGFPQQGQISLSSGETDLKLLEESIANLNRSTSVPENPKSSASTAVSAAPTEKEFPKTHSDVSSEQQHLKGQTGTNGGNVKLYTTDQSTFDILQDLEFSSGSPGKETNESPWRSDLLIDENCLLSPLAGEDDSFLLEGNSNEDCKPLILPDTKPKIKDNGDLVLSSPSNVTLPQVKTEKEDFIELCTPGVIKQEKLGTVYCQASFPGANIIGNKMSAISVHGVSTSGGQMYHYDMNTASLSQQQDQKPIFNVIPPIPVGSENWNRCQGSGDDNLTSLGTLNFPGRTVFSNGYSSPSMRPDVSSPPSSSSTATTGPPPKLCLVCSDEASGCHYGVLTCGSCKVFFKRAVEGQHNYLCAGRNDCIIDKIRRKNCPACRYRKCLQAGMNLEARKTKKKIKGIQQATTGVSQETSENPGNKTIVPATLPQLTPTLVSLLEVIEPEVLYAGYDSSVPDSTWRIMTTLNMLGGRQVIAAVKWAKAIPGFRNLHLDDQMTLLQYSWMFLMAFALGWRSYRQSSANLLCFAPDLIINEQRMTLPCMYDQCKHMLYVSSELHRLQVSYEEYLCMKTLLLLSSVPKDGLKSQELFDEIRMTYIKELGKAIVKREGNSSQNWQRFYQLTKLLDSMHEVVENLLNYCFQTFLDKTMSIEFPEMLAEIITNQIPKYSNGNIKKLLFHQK
Chain of Lysosomal acid glucosylceramidase (Homo sapiens) (P04062 whole entry, looked up): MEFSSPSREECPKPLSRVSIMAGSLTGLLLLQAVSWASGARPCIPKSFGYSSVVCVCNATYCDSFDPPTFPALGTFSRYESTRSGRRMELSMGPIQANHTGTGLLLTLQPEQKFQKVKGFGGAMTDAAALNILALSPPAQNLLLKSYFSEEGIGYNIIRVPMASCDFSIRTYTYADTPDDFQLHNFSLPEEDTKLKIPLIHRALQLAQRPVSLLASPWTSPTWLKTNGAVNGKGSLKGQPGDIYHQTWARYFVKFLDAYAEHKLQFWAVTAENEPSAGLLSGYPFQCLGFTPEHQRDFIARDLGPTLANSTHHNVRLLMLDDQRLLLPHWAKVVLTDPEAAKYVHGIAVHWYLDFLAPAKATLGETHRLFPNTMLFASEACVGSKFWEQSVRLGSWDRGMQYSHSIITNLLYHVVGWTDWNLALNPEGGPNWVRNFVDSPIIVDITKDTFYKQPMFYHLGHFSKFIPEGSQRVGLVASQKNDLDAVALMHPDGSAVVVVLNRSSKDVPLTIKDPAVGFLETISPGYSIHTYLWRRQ
Chain of Rap guanine nucleotide exchange factor 4 (Homo sapiens) (Q8WZA2 whole entry, looked up): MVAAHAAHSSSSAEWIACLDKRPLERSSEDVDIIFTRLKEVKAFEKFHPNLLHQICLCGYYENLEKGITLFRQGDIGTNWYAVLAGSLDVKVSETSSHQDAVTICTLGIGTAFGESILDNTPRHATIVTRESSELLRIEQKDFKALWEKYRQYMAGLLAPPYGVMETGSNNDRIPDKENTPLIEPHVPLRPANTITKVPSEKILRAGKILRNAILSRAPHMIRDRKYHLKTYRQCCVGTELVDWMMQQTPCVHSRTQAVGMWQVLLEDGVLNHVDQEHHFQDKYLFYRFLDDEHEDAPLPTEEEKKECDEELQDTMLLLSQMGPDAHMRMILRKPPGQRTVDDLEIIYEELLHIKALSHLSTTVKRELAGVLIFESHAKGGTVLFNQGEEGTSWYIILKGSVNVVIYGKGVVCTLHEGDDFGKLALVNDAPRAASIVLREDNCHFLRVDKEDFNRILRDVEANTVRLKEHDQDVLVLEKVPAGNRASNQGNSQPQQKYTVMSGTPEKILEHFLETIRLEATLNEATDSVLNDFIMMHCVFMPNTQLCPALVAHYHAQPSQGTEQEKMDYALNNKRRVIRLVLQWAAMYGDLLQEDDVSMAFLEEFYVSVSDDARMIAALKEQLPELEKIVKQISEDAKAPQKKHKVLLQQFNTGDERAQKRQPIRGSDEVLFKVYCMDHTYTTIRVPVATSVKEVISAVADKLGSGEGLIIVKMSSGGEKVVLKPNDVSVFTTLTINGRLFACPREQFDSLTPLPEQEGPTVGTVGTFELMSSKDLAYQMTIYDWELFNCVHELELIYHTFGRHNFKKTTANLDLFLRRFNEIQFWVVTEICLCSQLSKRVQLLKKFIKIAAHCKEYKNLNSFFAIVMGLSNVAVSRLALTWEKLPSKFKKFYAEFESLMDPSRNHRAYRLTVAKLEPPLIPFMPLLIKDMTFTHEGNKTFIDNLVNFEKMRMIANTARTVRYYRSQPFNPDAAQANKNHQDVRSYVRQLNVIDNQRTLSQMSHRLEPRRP
Chain of Cytochrome P450 1A2 (Homo sapiens) (P05177 whole entry, looked up): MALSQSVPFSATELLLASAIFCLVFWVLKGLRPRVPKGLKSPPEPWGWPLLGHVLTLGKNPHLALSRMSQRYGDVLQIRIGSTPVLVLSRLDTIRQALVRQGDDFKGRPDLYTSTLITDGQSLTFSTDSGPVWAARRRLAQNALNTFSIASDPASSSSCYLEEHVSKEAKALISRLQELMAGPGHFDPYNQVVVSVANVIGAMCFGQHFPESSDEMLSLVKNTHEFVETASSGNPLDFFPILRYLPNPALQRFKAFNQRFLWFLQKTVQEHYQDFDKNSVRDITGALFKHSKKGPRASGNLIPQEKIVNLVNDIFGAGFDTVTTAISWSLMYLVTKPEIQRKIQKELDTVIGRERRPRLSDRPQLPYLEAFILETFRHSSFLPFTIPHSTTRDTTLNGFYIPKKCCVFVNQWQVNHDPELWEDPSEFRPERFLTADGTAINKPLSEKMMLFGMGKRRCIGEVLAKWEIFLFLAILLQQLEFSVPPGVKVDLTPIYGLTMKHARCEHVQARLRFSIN
Chain of Cytochrome P450 3A4 (Homo sapiens) (P08684 whole entry, looked up): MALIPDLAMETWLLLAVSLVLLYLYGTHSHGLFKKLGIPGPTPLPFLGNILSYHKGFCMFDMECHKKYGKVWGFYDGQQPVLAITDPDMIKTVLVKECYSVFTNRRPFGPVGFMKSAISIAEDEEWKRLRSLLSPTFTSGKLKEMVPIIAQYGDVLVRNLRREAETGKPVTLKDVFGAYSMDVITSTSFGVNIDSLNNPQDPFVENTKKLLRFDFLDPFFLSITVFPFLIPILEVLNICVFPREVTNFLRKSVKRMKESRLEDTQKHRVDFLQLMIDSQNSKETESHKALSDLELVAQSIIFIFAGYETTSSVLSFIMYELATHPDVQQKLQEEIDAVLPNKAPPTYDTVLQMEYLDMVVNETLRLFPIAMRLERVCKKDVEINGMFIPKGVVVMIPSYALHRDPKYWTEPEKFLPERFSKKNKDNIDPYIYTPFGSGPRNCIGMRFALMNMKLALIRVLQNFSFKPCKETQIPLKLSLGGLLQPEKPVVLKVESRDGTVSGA
Chain of Rap guanine nucleotide exchange factor 3 (Homo sapiens) (O95398 whole entry, looked up): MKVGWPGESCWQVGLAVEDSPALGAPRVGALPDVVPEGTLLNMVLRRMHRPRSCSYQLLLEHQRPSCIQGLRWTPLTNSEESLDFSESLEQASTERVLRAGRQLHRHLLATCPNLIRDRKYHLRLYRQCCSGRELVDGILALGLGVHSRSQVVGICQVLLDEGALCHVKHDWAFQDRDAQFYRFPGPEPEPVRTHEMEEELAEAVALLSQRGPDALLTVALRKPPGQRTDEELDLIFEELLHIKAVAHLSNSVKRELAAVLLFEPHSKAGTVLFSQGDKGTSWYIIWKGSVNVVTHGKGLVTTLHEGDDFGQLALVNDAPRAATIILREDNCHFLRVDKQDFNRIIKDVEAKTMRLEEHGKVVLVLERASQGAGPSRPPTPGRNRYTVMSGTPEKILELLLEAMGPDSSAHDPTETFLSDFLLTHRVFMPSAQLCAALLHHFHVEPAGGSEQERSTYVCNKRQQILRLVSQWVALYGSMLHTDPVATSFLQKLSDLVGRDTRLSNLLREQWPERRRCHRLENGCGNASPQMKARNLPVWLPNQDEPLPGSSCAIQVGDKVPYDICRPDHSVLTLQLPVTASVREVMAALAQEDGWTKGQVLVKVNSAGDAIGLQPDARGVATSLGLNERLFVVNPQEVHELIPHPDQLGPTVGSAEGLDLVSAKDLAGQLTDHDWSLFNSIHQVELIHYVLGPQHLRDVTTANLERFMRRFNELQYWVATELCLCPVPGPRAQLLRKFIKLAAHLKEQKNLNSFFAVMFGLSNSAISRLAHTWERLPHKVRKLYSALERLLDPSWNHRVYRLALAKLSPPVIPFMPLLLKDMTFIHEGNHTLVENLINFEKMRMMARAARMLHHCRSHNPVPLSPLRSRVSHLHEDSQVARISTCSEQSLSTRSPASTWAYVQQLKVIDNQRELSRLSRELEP
Chain of 3',5'-cyclic-AMP phosphodiesterase 4B (Homo sapiens) (Q07343 whole entry, looked up): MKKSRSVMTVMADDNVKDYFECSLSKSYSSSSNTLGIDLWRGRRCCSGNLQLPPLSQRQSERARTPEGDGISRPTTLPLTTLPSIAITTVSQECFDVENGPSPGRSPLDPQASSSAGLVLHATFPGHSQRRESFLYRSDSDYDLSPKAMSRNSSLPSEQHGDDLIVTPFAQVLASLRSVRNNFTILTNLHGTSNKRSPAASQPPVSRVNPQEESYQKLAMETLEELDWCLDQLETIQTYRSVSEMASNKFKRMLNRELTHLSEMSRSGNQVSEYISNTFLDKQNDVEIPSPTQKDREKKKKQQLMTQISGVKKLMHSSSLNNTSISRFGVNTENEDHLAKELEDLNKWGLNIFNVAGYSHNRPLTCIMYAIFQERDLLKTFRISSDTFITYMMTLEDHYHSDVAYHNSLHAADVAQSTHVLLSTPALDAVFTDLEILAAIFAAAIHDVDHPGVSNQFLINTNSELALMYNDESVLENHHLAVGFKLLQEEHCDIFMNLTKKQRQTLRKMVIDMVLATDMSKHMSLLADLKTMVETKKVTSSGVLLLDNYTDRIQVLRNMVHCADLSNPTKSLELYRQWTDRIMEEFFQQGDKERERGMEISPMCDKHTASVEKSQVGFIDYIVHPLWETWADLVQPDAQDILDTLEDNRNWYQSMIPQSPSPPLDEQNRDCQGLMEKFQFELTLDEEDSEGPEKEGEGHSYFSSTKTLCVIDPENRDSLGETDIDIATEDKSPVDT

Turning to `O=C(c1cccc(F)c1)N1CCC2(CCCN(c3cccc(-c4ccccc4)c3)C2)CC1`, the Potency in assay [1] was greater than 11.4 µM; in assay [3], 15.8 µM (active); in [6] it was greater than 46 µM. The activity change, negative = inhibition was 11.6% in assay [2] and -6.68% in assay [4]. Moreover, the activity, negative = inhibition in assay [5] is 7.29%. For the same compound, the Potency result in [7], in assay [8], in [9], in assay [11], in assay [12] and in assay [13] was “inactive” throughout. In addition, in [14], the Potency entry was “inactive”. The result in assay [10] was inactive.
Regarding `Cn1c(=O)c(CCc2ccccc2)nc2cnc(Oc3ccccc3)nc21`, the Potency in assay [1] was greater than 11.4 µM; in assay [15], greater than 9.22 µM; in [6] it was greater than 46 µM. Moreover, the figures for the activity change, negative = inhibition in [2] and in assay [4] were -15.2% and -7.88%, respectively. Besides, the activity, negative = inhibition in assay [5] was -2.24%. The Potency result in assay [7], in assay [8], in [11], in [12], in assay [13] and in [14] was “inactive” throughout. The outcome in [10] was inactive.
With `COc1ccc(C(=O)N2CCC3(CCCN(Cc4cc(C(F)(F)F)cc(C(F)(F)F)c4)C3)CC2)cc1`, the Potency in assay [1] was greater than 11.4 µM; in assay [6], greater than 46 µM. Moreover, the Potency entry in [3], in [7], in assay [8], in [9], in [12] and in assay [13] was “inactive” each time. In addition, in [4], the activity change, negative = inhibition was -13.8%. Also, the activity, negative = inhibition in [5] was -8.85%. Also, the outcome in assay [10] was inactive.
For the compound `COc1cccc(-c2nccc(NCc3cccs3)n2)c1`, the Potency was greater than 11.4 µM in [1]; 0.2 µM (active) in assay [3]; greater than 46 µM in [15]; greater than 46 µM in assay [6]; 5.01 µM (active) in assay [16]; 10 µM (active) in [17]. Besides, the Potency in assay [14] is 62.2 µM (active). Moreover, the figures for the activity change, negative = inhibition in [2] and in assay [4] were -9.78% and 15.4%, respectively. Moreover, the activity, negative = inhibition in [5] was -0.369%. Further, the Potency entry in assay [7], in [8], in assay [9], in assay [12] and in [13] was “inactive” each time. The result in [10] was inactive.
For `O=c1c(-c2ccccc2)nc2cncnc2n1-c1ccccc1`, the Potency in [1] is greater than 11.4 µM; in assay [3], 5.01 µM (active); in assay [15], greater than 9.22 µM; in assay [6], greater than 46 µM. Further, the results for the activity change, negative = inhibition in assay [2] and in assay [4] were -10.5% and 2.09%, respectively. Also, in assay [5], the activity, negative = inhibition is 0.883%. Besides, the Potency entry in assay [7], in [17] and in [18] was “inactive” in each case. Besides, the result in [10] was inactive.
In the case of `COc1ccc(-n2c(=O)c(-c3ccccc3)nc3cnc(N4CCOCC4)nc32)cc1`, the Potency is greater than 11.4 µM in assay [1], 15.8 µM (active) in [3], greater than 9.22 µM in assay [15] and greater than 46 µM in assay [6]. Also, the activity change, negative = inhibition in assay [2] is 5.32%; in assay [4], 6.27%. For the same compound, the activity, negative = inhibition in assay [5] was 6.26%. The Potency entry in [7], in [8], in assay [17] and in assay [18] was “inactive” throughout. Further, the result in [10] was inactive.
On to `Cc1c(CC(C)(C)C(=O)O)n(Cc2ccc(Cl)cc2)c2ccc(F)cc12`, for which, in assay [2], the activity change, negative = inhibition is -22.4% [at 38 µM]. Further, the Potency in assay [3] is 12.6 µM (active) and 15.8 µM (active); in assay [15], greater than 46 µM; in [6], greater than 46 µM; in [14] it was 27.8 µM (active). Also, the activity, negative = inhibition in assay [5] is -0.406% [at 38 µM]. In addition, the Potency result in [7], in [8], in assay [9], in [12] and in [13] was “inactive” in each case. In addition, in assay [10], the outcome was inactive.
